In all, about 69,000 compounds went through this assay and about 8,600 (12%) showed an effect of 50% or more. This excerpt belongs to a sample that is enriched for strong results.
Test system: Plasmodium berghei
Test: Screen against P. berghei liver stage (PbLuc), transformed with Luciferase, at 10uM
Format: functional, HepG2
Settings: tested at 10 uM

Point of comparison: CS(=O)(=O)CCN1CCSCC1c1ccc(Cl)cc1 (configuration not stated), INHIBITION 59.7%. Against it:
- CC(C)CNC(=O)c1cn(-c2ccccn2)c(=O)c2ccccc12 — lower, 13.9%
- CCN1CC2(CC1=O)CN(C(=O)NC(C)C)CCN(C(=O)NC(C)C)C2 — lower, 27.5%
- Cc1cnn(CC2CN(CC(=O)N(C)Cc3ccsc3)CCO2)c1 (configuration not stated) — lower, -89%
- CS(=O)(=O)c1cccc(C(=O)N2CCCC(n3cccn3)C2)c1 (configuration not stated) — lower, 1.94%
- O=C(CN1CCCC(Cn2cncn2)C1)NCc1ccccc1F (configuration not stated) — lower, 19.4%
- CC(C)c1nn(C)c(N(C)C)c1CNCc1cccc2cccnc12 — lower, 19.283%
- CC(C)CC(=O)N1CC[C@H]2N(C)CC[C@@]2(C(=O)Nc2cccnc2)CC1 — lower, 26.7%
- Cc1c(C2N3CC4(C)CN2CC(C)(C3)C4=O)[nH]c(=O)[nH]c1=O (configuration not stated) — lower, 46.6%
- Cc1c(C2N3CC4(C(C)C)CN2CC(C(C)C)(C3)C4=O)[nH]c(=O)[nH]c1=O (configuration not stated) — lower, 54.3%
- CCC12CN3CC(CC)(CN(C1)C3c1[nH]c(=O)[nH]c(=O)c1C)C2=O (configuration not stated) — lower, 11.1%
- O=C(C1CCC1)N1C[C@H]2CC[C@@H](C1)N(S(=O)(=O)c1cccnc1)C2 — lower, -70.7%
- O=C(NCCCNC(=O)c1cccc(O)c1)Nc1ccc(F)cc1F — lower, -4.74%
- COCc1noc(C2(c3ccc(F)cc3)CC2)n1 — lower, 11.6%
- COCc1noc(C2(c3ccc(F)cc3)CCOCC2)n1 — lower, 15.1%
- COCc1noc(C2(c3ccc(F)cc3)CCC2)n1 — higher, 77.2%
- COCc1ncn2c1CN(C(=O)c1ccc3ccccc3n1)CC2 — lower, -6.3%
- CC(C)(C)C(=O)NCCC(=O)N1CCC(Nc2cccnn2)CC1 — lower, 41.5%
- O=C(CNCCn1cccn1)NCC1(c2ccccc2)CC1 — lower, 8.48%
- O=C(CNCCn1cccn1)NCC1(c2ccccc2)CCCC1 — lower, -23.9%
- O=C(CNCCn1cccn1)NCC1(c2ccccc2)CCC1 — higher, 72.8%
- CN1CCC(NC(=O)c2cc(Cl)cc(Br)c2O)C1=O (configuration not stated) — lower, 24.4%
- OC1(CN2CCCCC2)CCN(c2nccc(C(F)(F)F)n2)C1 (configuration not stated) — lower, 46.7%
- O=S(=O)(CCNCc1ccc2c(c1)CCO2)N1CCOCC1 — lower, -3.19%
- c1cc(CNCc2ccc3c(c2)CCO3)cc(N2CCOCC2)n1 — lower, -1.58%
- Fc1cc(CNCc2ccc3c(c2)CCO3)ccc1N1CCOCC1 — lower, 55.1%
- CC(C)c1nc(C2CCCN(C(=O)c3nccn4ccnc34)C2)no1 (configuration not stated) — lower, 9.64%
- Cc1cn(Cc2ccccc2)nc1N — lower, 24.8%
- O=C(c1cc(Br)ccc1-n1cnnn1)N1CCCC1 — lower, 28.6%
- CC(C)c1nnsc1CNC(=O)C1CCN(C(=O)C2CCCC2)CC1 — lower, 41.6%
- CC(C)c1nnsc1CNC(=O)C1CCCN(C(=O)N(C)C)C1 (configuration not stated) — lower, 53.5%
- CC(C)c1nnsc1CNC(=O)C1CCN(C(=O)C2CCC2)CC1 — lower, 44.6%
- Nc1no[n+]([O-])c1C(=O)NCc1ccco1 — lower, 5.7%
- COc1ccnc(CN(C)C(=O)CSc2nnc(N)s2)c1 — higher, 71.4%
- CCn1ccc(CN(C)C(=O)CSc2nnc(N)s2)n1 — lower, 22.6%
- COc1ccc(CN(C)C(=O)CSc2nnc(N)s2)c(OC)c1OC — lower, 18.9%
- Cc1nc(CN2CCCN(C(=O)c3sccc3C#N)CC2)cs1 — lower, -27.8%
- Cc1noc(CC2CCN(Cc3ccc(CCC(C)(C)O)cc3)CC2)n1 — lower, 40.2%
- Cc1nc(CC2CCN(Cc3ccc(CCC(C)(C)O)cc3)CC2)no1 — higher, 60.7%
- c1ccc(CN2CCC(Cc3noc(C4CC4)n3)CC2)cc1 — lower, 28.8%
- CN(C)c1cc(CNC(=O)CC2CCCCC2)ccn1 — lower, 4.34%
- Cc1cccc(Cn2c3c(ccc2=O)CCN(Cc2ccoc2)CC3)n1 — lower, 8.47%
- O=C(CN(C1=NCCCC1)c1ccccc1)c1ccc2c(c1)OCCO2 — lower, 33.3%
- Cc1ccc(N(CC(=O)c2ccc(Br)cc2)C2=NCCCCC2)cc1 — higher, 87.6%
- O=C(CN(C1=NCCCCC1)c1ccc(Cl)cc1)c1ccccc1 — higher, 59.8%
- Cc1cccc(N(CC(=O)N2CCCCC2)C(=O)C2CCCO2)c1 (configuration not stated) — lower, -84.1%
- O=C(CN(C1=NCCCC1)c1ccccc1)c1ccccc1 — lower, -13.4%
- Cc1ccc(N(CC(=O)N2CCCCC2)C(=O)C2CCCO2)cc1 (configuration not stated) — lower, -7.25%
- O=C(CC(SC1CCCCC1)C(=O)O)c1ccc(Cl)cc1 (configuration not stated) — lower, 6.83%
- COc1ccc(C(=O)CN(C2=NCCCCC2)c2ccccc2)cc1 — lower, 20.1%
- Cc1ccc(C(=O)CN(C2=NCCCCC2)c2ccccc2)cc1 — lower, 44.1%
- O=C(CN(C1=NCCCC1)c1ccccc1)c1ccc(OC(F)F)cc1 — lower, 30.8%
- CCOc1ccc(N(CC(=O)c2ccccc2)C2=NCCCCC2)cc1 — higher, 68.7%
- Cc1cccc(N(CC(=O)c2ccccc2)C2=NCCCCC2)c1 — lower, 51.6%
- CC1=N[C@@]2(CC[C@@H]3CN(CC(C)C)C[C@@H]32)C(=O)N1C — lower, 18.5%
- Cc1nn(C)c2cnn(CC(=O)NCc3ccc4c(c3)OCO4)c12 — lower, 36.6%
- Cc1c(C(=O)NC(C)C)nnn1-c1cccc(C(F)(F)F)c1 — lower, 15.2%
- c1coc(CN2C[C@@H]3OCCN(CC4CCCO4)[C@@H]3C2)c1 (some centres not stated) — lower, 41.6%
- COC(=O)c1ccc(OCCn2cnc(C#N)n2)cc1 — lower, 7.18%
- CN(C)c1ncc(-c2cccc(C(N)=O)c2)c(C2CNCCO2)n1 (configuration not stated) — lower, 17.3%
- COc1c(CNC2CCc3c(F)cccc32)c(C)nn1C (configuration not stated) — lower, -16%
- c1coc(-c2nc(CNCCn3cccn3)cs2)c1 — lower, 21.5%
- CC(c1ccc(Cl)cc1)N1CCN(CCCS(C)(=O)=O)CC1 (configuration not stated) — lower, -5.1%
- O=C(NCc1ccncc1)N1CCSCC1c1ccc(Cl)cc1 (configuration not stated) — lower, -23.2%
- CS(=O)(=O)NCCCN1CCCC1c1ccsc1 (configuration not stated) — lower, -5.25%
- Cc1ccc(C2CSCCN2CCS(C)(=O)=O)cc1 (configuration not stated) — lower, 34%
- Cc1ccc(C2CSCCN2CC(=O)N2CCOCC2)cc1 (configuration not stated) — lower, 15.3%
- CC(c1ccc(Cl)cc1)N1CCN(CCS(C)(=O)=O)CC1 (configuration not stated) — lower, 48.5%
- CS(=O)(=O)NCCN1CCSCC1c1ccc(Cl)cc1 (configuration not stated) — lower, -3.39%
- CS(=O)(=O)NCCN1CCCC1c1ccc(Cl)cc1 (configuration not stated) — lower, 50.3%
- CCS(=O)(=O)CCCN1CCSCC1c1ccc(Cl)cc1 (configuration not stated) — lower, 56.5%
- CS(=O)(=O)CCCN1CCSCC1c1ccc(Cl)cc1 (configuration not stated) — lower, 31.9%
- CC(c1ccc(Cl)cc1)N1CCN(CCNS(C)(=O)=O)CC1 (configuration not stated) — lower, 53.5%
- COc1ccc(CNCC(C)Oc2ccccn2)cc1Br (configuration not stated) — lower, -33.2%
- CC1CCN(C(=O)[C@H]2CC[C@@H]3[C@@H](CCN3Cc3nccs3)O2)CC1 — lower, 39.5%
- O=c1ccc2c(n1Cc1cccnc1)CCN(C1CCOC1)CC2 (configuration not stated) — lower, 39.4%
- N#CC1(C(=O)N2C[C@H](Nc3ccnc(N)n3)[C@@H](C3CC3)C2)CCOCC1 — lower, 26.9%
- CC(C)c1noc(C(C)N2CCN(Cc3nnc(C4CC4)o3)CC2)n1 (configuration not stated) — lower, 0.914%
- O=C(c1ccccc1)N1CCC2(CCCN2c2ncccn2)CC1 — lower, -22.1%
- Cc1nc(CN(C)CC(c2cccs2)N2CCOCC2)no1 (configuration not stated) — lower, 15.3%
- CC(=O)N1N=C(c2ccccc2)OC1C(=O)NCC(=O)OC(C)(C)C (configuration not stated) — lower, 28.3%
- CCC(CO)NCc1ccc(-c2ccccc2)o1 (configuration not stated) — lower, 50.8%
- CCC(CO)NCc1ccc(-c2ccc(F)c(Cl)c2)o1 (configuration not stated) — lower, 18.8%
- CCC(CO)NCc1ccc(-c2ccccc2F)o1 (configuration not stated) — higher, 73.5%
- CCC(CO)NCc1ccc(-c2ccc(Br)cc2)o1 (configuration not stated) — lower, -11.6%
- CCC(CO)NCc1ccc(-c2ccc(Cl)cc2)o1 (configuration not stated) — lower, 17.7%
- CCC(CO)NCc1ccc(-c2ccc(F)cc2)o1 (configuration not stated) — lower, 14.4%
- CN1CCN(c2ncc(CNCCCc3cccc(F)c3)cn2)CC1 — lower, 46.8%
- CCC1CN(CC(=O)NCC(C)C)CCO1 (configuration not stated) — lower, 30.9%
- CCC1CN(CC(=O)NCCC#N)CCO1 (configuration not stated) — lower, 52.6%
- CCC1CN(CC(=O)Nc2sccc2C#N)CCO1 (configuration not stated) — lower, 17%
- CCC1CN(CC(=O)NCCOC)CCO1 (configuration not stated) — lower, -22.3%
- CCCNC(=O)CN1CCOC(CC)C1 (configuration not stated) — higher, 61.3%
- CCC1CN(CC(=O)NC(C)C)CCO1 (configuration not stated) — lower, -8.22%
- O=C(c1ccccn1)N1C[C@H]2CC[C@@H](C1)N(C(=O)Cc1cccs1)C2 — lower, 4.13%
- CC1=N[C@@]2(CC[C@@H]3CN(S(=O)(=O)N(C)C)C[C@@H]32)C(=O)N1CC(C)C — lower, 7.96%
- Cc1nc(C2CCCN2C(=O)c2csc3c2CCCC3)no1 (configuration not stated) — lower, 15.3%
- Cc1c(C)n(Cc2ccncc2)c2nc3c(c(N)c12)CCCC3 — lower, 44.1%
- Cc1c(C)n(Cc2ccncc2)c2nc3c(c(N)c12)CCCCCC3 — higher, 77.6%
- Cc1c(C)n(Cc2ccncc2)c2nc3c(c(N)c12)CCCCC3 — higher, 70.3%
- Cc1ccc(CN2CCC3(CCN(Cc4ccncc4)CC3)CC2)cc1 — lower, 33%
- CN1CCC(NC(=O)[C@H]2CC[C@@H]3[C@@H](CCN3c3ncccn3)O2)CC1 — lower, 18.5%
- CCc1nc(CC(=O)N2CCn3c(CC)nnc3C2)cs1 — lower, -12.33%
- CCS(=O)(=O)Nc1ccn(Cc2c(F)cccc2Cl)n1 — lower, -39.5%
- N#Cc1cccnc1N1CCCN(C(=O)CCn2cccn2)CC1 — lower, 29.2%
- CN1CCN(Cc2ccccc2CNC(=O)c2cc(Cl)ccc2F)CC1 — higher, 63.3%
- CN1CCN(c2ccccc2CNC(=O)Cc2ccccc2F)CC1 — lower, 14.3%
- O=C(NCc1ccccc1CN1CCOCC1)c1ccc(Br)cc1F — higher, 62.3%
- Cn1ccc(C(=O)NCc2ccccc2CN2CCCC2)cc1=O — lower, 13.6%
- O=C(NCc1ccccc1CN1CCOCC1)Nc1nncs1 — lower, -10.4%
- CN1CCN(Cc2ccccc2CNC(=O)c2ccc(Cl)cc2F)CC1 — lower, 55.4%
- O=C(NCc1ccncc1)c1ccc(Cl)cc1F — lower, -3.95%
- O=C(Nc1ccc(Br)cc1F)c1cc(CN2CCOCC2)on1 — lower, -43.7%
- CN1CCN(Cc2ccccc2CNC(=O)c2ccc(Br)cc2F)CC1 — lower, 30.8%
- COc1ccc(CNC(=O)c2ccc(Cl)cc2F)cc1C(=O)O — lower, -8.55%
- CN1CCN(Cc2ccccc2CNC(=O)c2cc(Br)ccc2F)CC1 — lower, 59.3%
- CN1CCN(Cc2ccccc2CNC(=O)c2ccc(Br)cc2)CC1 — lower, 33.2%

— ChEMBL document CHEMBL4513216, “Probing the Open Global Health Chemical Diversity Library for Multistage-Active Starting Points for Next-Generation Antimalarials” (ACS Infect Dis, 2020)
